From PubChem BioAssay (Tox21) come the findings set out here.

Unmarked numbers belong to inactive results. Records with an inconclusive call do not appear. Where a call stands in place of a potency, no number is given. The source made the active and inactive calls. Unless noted, calls follow the shape of the full dose curve.

Sequence of Thyrotropin receptor (Homo sapiens) (P16473 whole entry, looked up): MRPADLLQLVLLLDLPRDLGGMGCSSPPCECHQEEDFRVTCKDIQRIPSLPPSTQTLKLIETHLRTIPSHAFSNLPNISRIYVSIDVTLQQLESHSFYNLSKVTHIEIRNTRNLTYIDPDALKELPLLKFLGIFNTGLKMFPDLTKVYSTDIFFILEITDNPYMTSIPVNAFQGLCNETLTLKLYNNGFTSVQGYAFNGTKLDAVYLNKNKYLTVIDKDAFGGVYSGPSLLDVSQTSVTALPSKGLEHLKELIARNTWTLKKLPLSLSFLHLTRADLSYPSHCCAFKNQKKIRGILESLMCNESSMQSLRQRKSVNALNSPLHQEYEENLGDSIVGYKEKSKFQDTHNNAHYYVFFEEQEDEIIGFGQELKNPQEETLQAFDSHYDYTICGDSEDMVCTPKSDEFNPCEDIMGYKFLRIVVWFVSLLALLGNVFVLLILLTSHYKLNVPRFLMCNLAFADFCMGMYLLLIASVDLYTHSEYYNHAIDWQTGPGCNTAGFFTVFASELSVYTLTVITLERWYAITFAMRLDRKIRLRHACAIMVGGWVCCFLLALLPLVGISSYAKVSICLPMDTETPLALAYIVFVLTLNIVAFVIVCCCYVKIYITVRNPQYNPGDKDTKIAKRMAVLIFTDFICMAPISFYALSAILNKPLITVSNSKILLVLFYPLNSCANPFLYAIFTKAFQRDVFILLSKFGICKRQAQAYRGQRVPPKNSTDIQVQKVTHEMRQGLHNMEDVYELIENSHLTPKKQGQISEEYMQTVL
Sequence of Estrogen receptor (Homo sapiens) (P03372 whole entry, looked up): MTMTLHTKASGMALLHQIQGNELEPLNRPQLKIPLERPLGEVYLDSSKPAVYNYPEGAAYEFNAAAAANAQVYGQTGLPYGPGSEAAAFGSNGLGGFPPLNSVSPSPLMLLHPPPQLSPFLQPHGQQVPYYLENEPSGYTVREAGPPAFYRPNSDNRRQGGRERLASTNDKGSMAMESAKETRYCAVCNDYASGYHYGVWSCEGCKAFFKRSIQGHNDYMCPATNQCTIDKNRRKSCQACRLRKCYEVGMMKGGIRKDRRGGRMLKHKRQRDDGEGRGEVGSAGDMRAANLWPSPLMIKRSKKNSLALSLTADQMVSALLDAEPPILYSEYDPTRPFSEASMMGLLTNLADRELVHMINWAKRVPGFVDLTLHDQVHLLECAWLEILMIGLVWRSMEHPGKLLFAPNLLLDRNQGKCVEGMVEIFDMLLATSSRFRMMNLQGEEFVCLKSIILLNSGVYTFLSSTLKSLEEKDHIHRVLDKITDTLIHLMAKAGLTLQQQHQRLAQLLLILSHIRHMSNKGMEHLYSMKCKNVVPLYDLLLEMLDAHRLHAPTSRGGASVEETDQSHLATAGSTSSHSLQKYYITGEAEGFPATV

System in the first experiment: not listed separately
In words: qHTS assay to identify small molecule antagonists of the estrogen receptor beta (ER-beta) signaling pathway - cell viability counter screen (AID 1259382; active = well fitted cell-killing curve with a large enough effect in the repeat runs;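 also: HEK293T cells carrying ER-beta-UAS-bla reporter stimulated with estradiol; nearly all actives have a fitted effect of over 55% in size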). As to conditions: ER-beta-UAS-bla HEK293T viability, CellTiter-Glo luminescence, 16 h; series mostly up to 92.4 µM. In short, it runs like this: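 Tox21 10K library tested in qHTS format on ER-beta-bla HEK293T cells stimulated with 1nM E2; 16 hr treatment at 37C. Same-well CellTiter-Glo luminescence served as the cell viability measure.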
For the molecule `CCCCCCCCCCCCCCCC(=O)OC`, the activity change, negative = cytotoxicity is 0.248% [at 19 µM].
Consider `N[C@H]1C(O)O[C@H](CO)[C@@H](O)[C@@H]1O` (some centres not stated), for which the call was inactive.
As to `C=C(C)C(=O)OCCOC1CC2CC1C1C=CCC21` (configuration not stated), the call was inactive.
For `C=COCCCCO`, the molecule was classed as inactive.
Regarding `COC(=O)c1ccc(C(=O)O)cc1`, the molecule was called inactive.
As to `COC(=O)/C=C(\C)CCC=C(C)C`, the result was inactive.
As to `CCO[Si](CC(C)C)(OCC)OCC`, the call was inactive.
As for `CC(C)C(C)C`, the result was inactive.
For `CC[N+](C)(CC)CC`, the call was inactive.
In the case of `CCCCC(CC)COC(=O)CC#N` (configuration not stated), the molecule was called inactive.
Same read-out and setting: to `Cc1ccc2cccnc2c1` belongs “inactive”.
As for `CCCCCCCCCCCCCCCCN(C)C`, the activity change, negative = cytotoxicity was 6.11% [at 8.39 µM].
For the molecule `O=S(=O)(O)c1cc(I)c(O)c2ncccc12`, the molecule was called inactive.
On the same count and under the same terms, in the case of `CC(C)OCCO` it was “inactive”; in that of `COc1ccc(Cl)cc1C`, “inactive”.
Same read-out and setting: in the case of `O=C(O)Cc1c(Cl)ccc(Cl)c1Cl` it was “inactive”; in that of `CCC(C)(C)C`, “inactive”.
As to `CN1CCN(C(=O)C2CCCCC2)CC1`, the call was inactive.
In the case of `CCCOc1ccc(C(=O)OCCN(CC)CC)cc1N`, the call was inactive.
In the case of `Cc1nnc(C(=O)NC(C)(C)c2nc(C(=O)NCc3ccc(F)cc3)c(O)c(=O)n2C)o1`, the molecule was called inactive.
Regarding `CCc1ncc(C)[nH]1`, the call was inactive.
The same measure, in the same setting: to `CCN(CC)CC(=O)Oc1ccc(NC(C)=O)cc1` belongs “inactive”; to `CCN1CCN(C(=O)N[C@@H](C(=O)N[C@@H]2C(=O)N3[C@@H]2SC(C)(C)[C@H]3C(=O)O)c2ccccc2)C(=O)C1=O`, “inactive”.

A further experiment concerns the target Estrogen receptor (Homo sapiens) (UniProt P03372). In words: qHTS assay to identify small molecule agonists of the estrogen receptor alpha (ER-alpha) signaling pathway in the presence of an antagonist (AID 1259383). Also: nearly all actives have a fitted effect of over 15% in size. Also: potency is read from the fitted curve at half-maximal effect. As to activation: top concentration of the series differs between compounds. As to conditions: VM7Luc4E2 cells, ERE-luciferase, +ICI-182,780, 22 h; series mostly up to 92.4 µM. Summed up:
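In VM7Luc4E2 cells, 4,000 per well, compounds at 15 concentrations were co-incubated 22hr at 37C with 10.0nM final ICI-182,780. Luminescence from the stably transfected 4×ERE-luciferase reporter was recorded 30min after ONE-Glo addition.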
As to `CCCCCCCCCCCCCCCC(=O)OC`, the activation is -2.08% [at 19 µM].
For `N[C@H]1C(O)O[C@H](CO)[C@@H](O)[C@@H]1O` (some centres not stated), the Potency result was “inactive”.
The same measure, in the same setting: in the case of `C=COCCCCO` it was “inactive”.
For `COC(=O)c1ccc(C(=O)O)cc1`, the Potency result is “inactive”.
On the same count and under the same terms, to `COC(=O)/C=C(\C)CCC=C(C)C` belongs “inactive”; to `CCO[Si](CC(C)C)(OCC)OCC`, “inactive”; to `CC1(C)S[C@@H]2[C@H](NC(=O)Cc3ccccc3)C(=O)N2[C@H]1C(=O)O` (tested in a mixture with another compound), “inactive”.
As to `CCOC(=O)CN1CCCC1=O`, the Potency entry was “inactive”.
As for `BrCCOc1ccccc1`, the Potency result is “inactive”.
Regarding `CCCCC(CC)COC(=O)CC#N` (configuration not stated), the Potency entry was “inactive”.
On to `Cc1ccc2cccnc2c1`, for which the Potency result was “inactive”.
Regarding `CCCCCCCCCCCCCCCCN(C)C`, the activation was 0.651% [at 8.39 µM].
Consider `CCC(C)c1nccnc1OC` (configuration not stated), for which the Potency entry was “inactive”.
For the molecule `CCCCC(O)/C=C(C)/C=C/C=C/C(=O)N1CCCC1=O` (configuration not stated), the Potency result was “inactive”.
With `Clc1cc(Cl)c(Cl)c(Cl)c1Cl`, the Potency entry was “inactive”.
With `CC(C)(C)c1ccc(C(=O)CCCCl)cc1`, the Potency was 7.5 µM (active).
On to `O=C(O)Cc1c(Cl)ccc(Cl)c1Cl`, for which the Potency result was “inactive”.
The same measure, in the same setting: in the case of `CCC(C)(C)C` it was “inactive”.
`C/C=C/C(=O)CCCC`: the Potency entry is “inactive”.
For the molecule `CN1CCN(C(=O)C2CCCCC2)CC1`, the Potency entry was “inactive”.
Turning to `COc1cc2nc(N3CCN(C(=O)C4CCCO4)CC3)nc(N)c2cc1OC` (configuration not stated), the Potency result was “inactive”.
With `CC(=O)SCC(CC(=O)c1ccc(C)cc1)C(=O)O` (configuration not stated), the Potency entry is “inactive”.
With `CCN1CCN(C(=O)N[C@@H](C(=O)N[C@@H]2C(=O)N3[C@@H]2SC(C)(C)[C@H]3C(=O)O)c2ccccc2)C(=O)C1=O`, the Potency result was “inactive”.

System in the next experiment: not listed separately
In words: qHTS assay to identify small molecule agonists or antagonists of the thyroid stimulating hormone receptor (TSHR) signaling pathway - wild type cell line counter screen (AID 1259384). Conditions: HEK293 wild type, cAMP HTRF counter-screen, hits give high values; series mostly up to 92.4 µM. Summed up: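 Counter screen in untransfected Hek293: compounds (15-point titration, triplicate) plus phosphodiesterase inhibitor Ro20-1724 added after 18 h plating; 30 min RT. Intracellular cAMP via competitive d2/cryptate immunoassay, 1 h incubation.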
Turning to `CCCCCCCCCCCCCCCC(=O)OC`, the cAMP activity change was -2.44% [at 18.9 µM].
In the case of `C=C(C)C(=O)OCCOC1CC2CC1C1C=CCC21` (configuration not stated), the molecule was called inactive.
Consider `C=COCCCCO`, for which the outcome was inactive.
With `COC(=O)c1ccc(C(=O)O)cc1`, the call was inactive.
Regarding `COC(=O)c1cc(Cl)c(NC(C)=O)cc1OC`, the molecule was called inactive.
As for `COC(=O)/C=C(\C)CCC=C(C)C`, the molecule was classed as inactive.
For `O=S(=O)(O)c1cc(I)c(O)c2ncccc12`, the molecule was called inactive.
Take `CCC(C)c1nccnc1OC` (configuration not stated): the molecule was classed as inactive.
As for `CCCCC(O)/C=C(C)/C=C/C=C/C(=O)N1CCCC1=O` (configuration not stated), the outcome was inactive.
Regarding `CC(C)OCCO`, the result was inactive.
`O=Cc1ccccc1S(=O)(=O)O`: the molecule was classed as inactive.
On the same count and under the same terms, to `O=C(O)Cc1c(Cl)ccc(Cl)c1Cl` belongs “inactive”.
In the case of `CC(C)(C)NCC(O)COc1cccc2c1CCC(=O)N2` (configuration not stated), the call was inactive.
Take `CCC(C)(C)C`: the molecule was called inactive.
As to `C/C=C/C(=O)CCCC`, the molecule was classed as inactive.
For the molecule `CN1CCN(C(=O)C2CCCCC2)CC1`, the outcome was inactive.
For the molecule `CCCOc1ccc(C(=O)OCCN(CC)CC)cc1N`, the outcome was inactive.
Same read-out and setting: in the case of `Cc1nnc(C(=O)NC(C)(C)c2nc(C(=O)NCc3ccc(F)cc3)c(O)c(=O)n2C)o1` it was “inactive”; in that of `CC(=O)SCC(CC(=O)c1ccc(C)cc1)C(=O)O` (configuration not stated), “inactive”.
As for `CCc1ncc(C)[nH]1`, the molecule was called inactive.
In the case of `CCN(CC)CC(=O)Oc1ccc(NC(C)=O)cc1`, the call was inactive.

A further experiment deals with Thyrotropin receptor (Homo sapiens) (UniProt P16473). In words: qHTS assay to identify small molecule antagonists of the thyroid stimulating hormone receptor (TSHR) signaling pathway (AID 1259385). Also: nearly all actives have a fitted effect of over 20% in size. As to conditions: TSHR-HEK293 cAMP HTRF, TSH-stimulated antagonist mode; series mostly up to 92.4 µM. In short, it runs like this:
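Antagonist mode: compound-treated TSHR-expressing HEK293 cells were stimulated with 1.5 ng/mL TSH (final) in presence of Ro20-1724 for 30 min at RT. HTRF cAMP detection after 1 h; each compound tested at 15 concentrations, triplicate.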
Take `CCCCCCCCCCCCCCCC(=O)OC`: the activity change, negative = inhibition is 1.93% [at 19 µM].
Regarding `N[C@H]1C(O)O[C@H](CO)[C@@H](O)[C@@H]1O` (some centres not stated), the outcome was inactive.
For the molecule `C=COCCCCO`, the result was inactive.
The same measure, in the same setting: in the case of `COC(=O)c1ccc(C(=O)O)cc1` it was “inactive”; in that of `COC(=O)c1cc(Cl)c(NC(C)=O)cc1OC`, “inactive”; in that of `COC(=O)/C=C(\C)CCC=C(C)C`, “inactive”.
Regarding `CCO[Si](CC(C)C)(OCC)OCC`, the call was inactive.
As to `CC(C)C(C)C`, the molecule was called inactive.
Consider `CC1(C)S[C@@H]2[C@H](NC(=O)Cc3ccccc3)C(=O)N2[C@H]1C(=O)O` (tested in a mixture with another compound), for which the result was inactive.
The same measure, in the same setting: to `CCCCC(CC)COC(=O)CC#N` (configuration not stated) belongs “inactive”.
As to `CCCCCCCCCCCCCCCCN(C)C`, the activity change, negative = inhibition is 1.02% [at 8.39 µM].
On to `O=S(=O)(O)c1cc(I)c(O)c2ncccc12`, for which the call was inactive.
Take `CCC(C)c1nccnc1OC` (configuration not stated): the molecule was called inactive.
Regarding `CCCCC(O)/C=C(C)/C=C/C=C/C(=O)N1CCCC1=O` (configuration not stated), the outcome was inactive.
As to `Clc1cc(Cl)c(Cl)c(Cl)c1Cl`, the molecule was classed as inactive.
Consider `CC(C)OCCO`, for which the molecule was called inactive.
On to `O=Cc1ccccc1S(=O)(=O)O`, for which the molecule was called inactive.
Regarding `CC(C)(C)c1ccc(C(=O)CCCCl)cc1`, the molecule was classed as inactive.
Regarding `O=C(O)Cc1c(Cl)ccc(Cl)c1Cl`, the call was inactive.
Consider `CC(C)(C)NCC(O)COc1cccc2c1CCC(=O)N2` (configuration not stated), for which the call was inactive.
For `CCC(C)(C)C`, the call was inactive.
Consider `C=CCON/C(CCC)=C1\C(=O)CC(C)(C)C(C(=O)OC)=C1O`, for which the molecule was called inactive.
For the molecule `C/C=C/C(=O)CCCC`, the result was inactive.
Regarding `CN1CCN(C(=O)C2CCCCC2)CC1`, the call was inactive.
`CCCOc1ccc(C(=O)OCCN(CC)CC)cc1N`: the molecule was classed as inactive.
Same read-out and setting: to `Cc1nnc(C(=O)NC(C)(C)c2nc(C(=O)NCc3ccc(F)cc3)c(O)c(=O)n2C)o1` belongs “inactive”; to `CC(=O)SCC(CC(=O)c1ccc(C)cc1)C(=O)O` (configuration not stated), “inactive”.
With `CCc1ncc(C)[nH]1`, the outcome was inactive.
Turning to `CCN(CC)CC(=O)Oc1ccc(NC(C)=O)cc1`, the outcome was inactive.
With `CCN1CCN(C(=O)N[C@@H](C(=O)N[C@@H]2C(=O)N3[C@@H]2SC(C)(C)[C@H]3C(=O)O)c2ccccc2)C(=O)C1=O`, the molecule was classed as inactive.
